Measured values from PubChem BioAssay (Tox21).
Records with an inconclusive call do not appear. Where a call stands in place of a potency, no number is given. A number with no mark means an inactive call. Active and inactive are the calls of the source. Unless noted, calls come from the whole dose curve; as a rule, active = well fitted curve in the direction sought with a large enough effect in the repeat runs; inconclusive = weak or mixed curves; inactive = no such curve, though single readings can be large; an effect the other way counts as inactive or inconclusive.

Key:
[1] = qHTS assay to identify aromatase inhibitors - cell viability counter screen (AID 743084);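 note: cells stimulated with testosterone during compound exposure; nearly all actives have a fitted effect of over 55% in size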
[2] = molecular target: Aryl hydrocarbon receptor (Homo sapiens) (UniProt P35869); test: qHTS assay to identify small molecule that activate the aryl hydrocarbon receptor (AhR) signaling pathway (AID 743085);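 note: HG2L7.5c1 human HepG2 liver cells with stably integrated DRE-driven firefly reporter; series mostly up to about 70 µM; nearly all actives have a fitted effect of over 15% in size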
Aryl hydrocarbon receptor (Homo sapiens), sequence (P35869 whole entry, looked up): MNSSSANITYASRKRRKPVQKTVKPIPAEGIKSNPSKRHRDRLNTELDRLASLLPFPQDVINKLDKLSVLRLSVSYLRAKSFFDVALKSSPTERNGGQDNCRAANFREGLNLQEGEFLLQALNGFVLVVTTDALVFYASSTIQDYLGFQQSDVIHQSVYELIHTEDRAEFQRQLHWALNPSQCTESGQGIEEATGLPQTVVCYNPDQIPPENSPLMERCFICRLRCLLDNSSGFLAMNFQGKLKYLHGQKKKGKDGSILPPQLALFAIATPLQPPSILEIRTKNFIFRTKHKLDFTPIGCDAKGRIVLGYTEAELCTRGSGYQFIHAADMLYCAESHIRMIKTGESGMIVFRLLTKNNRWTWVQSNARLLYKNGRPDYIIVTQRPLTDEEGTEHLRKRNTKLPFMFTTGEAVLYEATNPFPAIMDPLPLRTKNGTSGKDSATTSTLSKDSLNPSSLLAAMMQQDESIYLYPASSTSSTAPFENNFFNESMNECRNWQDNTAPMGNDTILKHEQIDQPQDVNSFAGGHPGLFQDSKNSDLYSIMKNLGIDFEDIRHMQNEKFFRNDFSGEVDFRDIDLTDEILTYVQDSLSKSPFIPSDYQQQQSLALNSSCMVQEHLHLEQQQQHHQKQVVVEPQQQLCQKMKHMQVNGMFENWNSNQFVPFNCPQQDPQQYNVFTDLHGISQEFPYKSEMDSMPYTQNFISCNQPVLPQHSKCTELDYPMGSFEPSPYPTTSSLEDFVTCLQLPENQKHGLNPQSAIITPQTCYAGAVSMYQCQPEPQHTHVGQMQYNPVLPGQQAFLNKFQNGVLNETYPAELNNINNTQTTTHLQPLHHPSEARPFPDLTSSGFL
Method in brief: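 Compounds were tested in HepG2 hepatocellular carcinoma cells harbouring a stably integrated luciferase gene under control of 20 DREs. Increased reporter signal after 24 h treatment at 37C was taken as AhR activation.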

[3] = qHTS assay to identify small molecule that activate the aryl hydrocarbon receptor (AhR) signaling pathway - cell viability counter screen (AID 743086);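 note: HepG2 liver cells carrying the AhR DRE luciferase reporter; series mostly up to about 70 µM; nearly all actives have a fitted effect of over 45% in size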
Method in brief: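 HepG2-AhR-luc (HG2L7.5c1) cells, 4000/well, treated 24 h at 37 C with compound; viability measured as CellTiter-Fluor fluorescence after 30 min in the same wells as the luciferase read.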

[4] = molecular target: Peroxisome proliferator-activated receptor gamma (Homo sapiens) (UniProt P37231); test: qHTS assay to identify small molecule agonists of the peroxisome proliferator-activated receptor gamma (PPARg) signaling pathway (AID 743094; active = well fitted activation curve with a large enough effect in the signal ratio in the repeat runs, not every such curve was filed as active; the % refers to the signal ratio)
Peroxisome proliferator-activated receptor gamma (Homo sapiens), sequence (P37231 whole entry, looked up): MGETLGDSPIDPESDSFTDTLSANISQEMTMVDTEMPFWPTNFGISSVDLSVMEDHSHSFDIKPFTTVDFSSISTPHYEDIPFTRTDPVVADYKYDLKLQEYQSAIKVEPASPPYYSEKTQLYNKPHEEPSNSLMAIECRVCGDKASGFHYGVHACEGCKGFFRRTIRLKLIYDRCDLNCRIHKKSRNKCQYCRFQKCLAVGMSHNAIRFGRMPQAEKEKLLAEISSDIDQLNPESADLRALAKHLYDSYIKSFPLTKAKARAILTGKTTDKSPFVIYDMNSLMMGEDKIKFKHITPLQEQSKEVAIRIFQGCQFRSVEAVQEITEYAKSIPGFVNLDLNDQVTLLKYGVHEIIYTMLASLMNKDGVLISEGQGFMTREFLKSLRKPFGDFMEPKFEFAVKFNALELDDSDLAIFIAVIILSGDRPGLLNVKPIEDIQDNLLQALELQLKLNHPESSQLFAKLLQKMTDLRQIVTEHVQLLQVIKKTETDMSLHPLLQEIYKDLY
Method in brief: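 Compounds dissolved in DMSO were added to PPARg UAS-bla HEK293H cells for 17 h at 37C, and reporter expression was quantified by fluorescence intensity after 1 h with LiveBLAzer B/G FRET substrate.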

[5] = molecular target: Peroxisome proliferator-activated receptor gamma (Homo sapiens) (UniProt P37231); test: qHTS assay to identify small molecule antagonists of the peroxisome proliferator-activated receptor gamma (PPARg) signaling pathway (AID 743191; calls by dose curve; note: nearly all actives have a fitted effect of over 30% in size; note: potency is the fitted concentration of half-maximal effect)
Method in brief: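 GeneBLAzer PPARg UAS-bla HEK293H cells, 5 h post-plating, exposed to compounds 17 h at 37C. LiveBLAzer B/G FRET substrate added for 1 h at room temperature; beta-lactamase reporter read by fluorescence intensity.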

[6] = qHTS assay to identify small molecule antagonists of the peroxisome proliferator-activated receptor gamma (PPARg) signaling pathway - cell viability counter screen (AID 743194); note: nearly all actives have a fitted effect of over 55% in size
Method in brief: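 Cytotoxicity counter screen in PPARg-bla HEK293H cells, same wells as reporter assay. Compounds plus 50 nM rosiglitazone (final) for 17 h at 37 C, then viability read by CellTiter-Glo luminescence.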

[7] = qHTS assay for small molecule agonists of the antioxidant response element (ARE) signaling pathway (AID 743202; active = well fitted activation curve with a large enough effect in the signal ratio in the repeat runs, not every such curve was filed as active; the % refers to the signal ratio; note: potency is the fitted concentration of half-maximal effect)
Method in brief: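 ARE-bla HepG2 cells (beta-lactamase reporter under the antioxidant response element), plated 5 hours, then exposed to compounds 16 hours at 37 C. LiveBLAzer B/G FRET substrate added for 2 hours at room temperature; fluorescence intensity read.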

[8] = qHTS assay for small molecule agonists of the antioxidant response element (ARE) signaling pathway - cell viability counter screen (AID 743203; calls by dose curve; note: nearly all actives have a fitted effect of over 55% in size)
Method in brief: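 Following 16 hrs of compound treatment at 37C, HepG2 cells with an ARE-controlled beta-lactamase gene were lysed with CellTiter-Glo. Luminescence was read after 30 min at room temperature.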

[9] = qHTS assay for small molecule activators of the heat shock response signaling pathway - cell viability counter screen (AID 743209); note: nearly all actives have a fitted effect of over 50% in size
Method in brief: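 Readout: CellTiter-Glo luminescence, 30 min at room temperature. System: HSE-bla HeLa cells, 1500/well, plated overnight. Treatment: compounds in DMSO, 5 h at 37 C.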

[10] = qHTS assay for small molecule activators of the heat shock response signaling pathway (AID 743210; active = well fitted activation curve with a large enough effect in the signal ratio in the repeat runs, with a control signal flat, not every such curve was filed as active; the % refers to the signal ratio; note: series mostly up to about 63 µM)
Method in brief: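 HSE-bla HeLa cells (beta-lactamase reporter under heat shock response elements), plated overnight, then exposed to compounds 5 h at 37 C; LiveBLAzer B/G FRET substrate added, 2.5 h at room temperature, fluorescence intensity read.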

[11] = qHTS assay to identify small molecule agonists of the peroxisome proliferator-activated receptor delta (PPARd) signaling pathway - cell viability counter screen (AID 743211); note: nearly all actives have a fitted effect of over 55% in size
Method in brief: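 Counter screen for cytotoxicity run in parallel with the PPARd reporter screen. Beta-lactamase reporter HEK293H cells exposed to compounds 17 h; ATP-based CellTiter-Glo luminescence quantified viability.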

[12] = qHTS assay to identify small molecule antagonists of the peroxisome proliferator-activated receptor delta (PPARd) signaling pathway - cell viability counter screen (AID 743213); note: nearly all actives have a fitted effect of over 50% in size
Method in brief: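 HEK293H PPARd UAS-bla cells, 5 h pre-incubation, compound + L165041 300 nM final, 17 h 37 C; B/G FRET substrate 2 h RT; then CellTiter-Glo 30 min RT, luminescence.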

[13] = molecular target: Peroxisome proliferator-activated receptor delta (Homo sapiens) (UniProt Q03181); test: qHTS assay to identify small molecule antagonists of the peroxisome proliferator-activated receptor delta (PPARd) signaling pathway (AID 743215; active = well fitted inhibition curve with a large enough effect in the signal ratio in the repeat runs, not every such curve was filed as active; the % refers to the signal ratio;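 note: cells stimulated with agonist L165041 at 300 nM final during compound exposure; series mostly up to about 62 µM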)
Peroxisome proliferator-activated receptor delta (Homo sapiens), sequence (Q03181 whole entry, looked up): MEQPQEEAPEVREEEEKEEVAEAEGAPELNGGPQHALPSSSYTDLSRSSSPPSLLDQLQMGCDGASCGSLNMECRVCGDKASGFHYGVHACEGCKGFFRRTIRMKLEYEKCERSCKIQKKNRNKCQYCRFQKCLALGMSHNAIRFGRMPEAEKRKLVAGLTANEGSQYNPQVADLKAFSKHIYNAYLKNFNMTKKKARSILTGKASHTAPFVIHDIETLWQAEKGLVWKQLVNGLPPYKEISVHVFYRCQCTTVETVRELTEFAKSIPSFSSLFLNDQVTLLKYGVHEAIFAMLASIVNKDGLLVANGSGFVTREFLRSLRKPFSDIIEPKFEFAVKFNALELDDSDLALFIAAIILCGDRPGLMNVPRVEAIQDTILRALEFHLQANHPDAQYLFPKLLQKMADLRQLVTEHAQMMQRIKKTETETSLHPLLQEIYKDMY
Method in brief: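 HEK293H UAS-bla, PPARd; agonist L165041 300 nM final with cpd in DMSO; 37 C 17 h; FRET substrate, RT 2 h; fluorescence intensity.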

[14] = qHTS assay to identify small molecule agonists of the farnesoid-X-receptor (FXR) signaling pathway - cell viability counter screen (AID 743218); note: nearly all actives have a fitted effect of over 45% in size
Method in brief: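 Parallel cytotoxicity test: compound-treated (16 h, 37 C) HEK 293T FXR-bla reporter cells were lysed with CellTiter-Glo and luminescence recorded.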

[15] = molecular target: Bile acid receptor (Homo sapiens) (UniProt Q96RI1); test: qHTS assay to identify small molecule agonists of the farnesoid-X-receptor (FXR) signaling pathway (AID 743220; active = well fitted activation curve with a large enough effect in the signal ratio in the repeat runs, not every such curve was filed as active; the % refers to the signal ratio)
Bile acid receptor (Homo sapiens), sequence (Q96RI1 whole entry, looked up): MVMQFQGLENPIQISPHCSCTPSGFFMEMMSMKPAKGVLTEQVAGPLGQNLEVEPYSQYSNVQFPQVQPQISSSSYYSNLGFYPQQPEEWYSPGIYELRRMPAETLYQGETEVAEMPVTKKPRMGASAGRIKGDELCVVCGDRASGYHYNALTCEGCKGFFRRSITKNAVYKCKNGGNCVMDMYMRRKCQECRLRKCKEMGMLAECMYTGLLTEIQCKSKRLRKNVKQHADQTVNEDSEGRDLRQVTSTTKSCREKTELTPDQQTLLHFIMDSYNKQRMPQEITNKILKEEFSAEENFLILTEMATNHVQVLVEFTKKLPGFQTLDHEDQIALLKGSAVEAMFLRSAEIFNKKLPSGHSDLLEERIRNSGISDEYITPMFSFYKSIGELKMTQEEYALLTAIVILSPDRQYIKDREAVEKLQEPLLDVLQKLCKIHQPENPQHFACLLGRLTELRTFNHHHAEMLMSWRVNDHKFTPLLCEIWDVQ
Method in brief: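 Beta-lactamase reporter under UAS control in GeneBLAzer FXR HEK 293T cells (5000/well) measured with LiveBLAzer FRET substrate after 2 h at room temperature. Compound exposure lasted 16 h at 37C.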

[16] = qHTS assay to identify small molecule antagonists of the farnesoid-X-receptor (FXR) signaling pathway - cell viability counter screen (AID 743221; active = well fitted cell-killing curve with a large enough effect in the repeat runs, not every such curve was filed as active; note: nearly all actives have a fitted effect of over 50% in size)
Method in brief: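 Multiplexed counter screen: viability of FXR-bla HEK 293T cells under agonist stimulation by chenodeoxycholic acid (50 uM, final) and test compound for 16 h at 37 C, measured by CellTiter-Glo luminescence in the reporter wells.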

[17] = molecular target: Vitamin D3 receptor (Homo sapiens) (UniProt P11473); test: qHTS assay to identify small molecule agonists of the vitamin D receptor (VDR) signaling pathway (AID 743222; calls by dose curve)
Vitamin D3 receptor (Homo sapiens), sequence (P11473 whole entry, looked up): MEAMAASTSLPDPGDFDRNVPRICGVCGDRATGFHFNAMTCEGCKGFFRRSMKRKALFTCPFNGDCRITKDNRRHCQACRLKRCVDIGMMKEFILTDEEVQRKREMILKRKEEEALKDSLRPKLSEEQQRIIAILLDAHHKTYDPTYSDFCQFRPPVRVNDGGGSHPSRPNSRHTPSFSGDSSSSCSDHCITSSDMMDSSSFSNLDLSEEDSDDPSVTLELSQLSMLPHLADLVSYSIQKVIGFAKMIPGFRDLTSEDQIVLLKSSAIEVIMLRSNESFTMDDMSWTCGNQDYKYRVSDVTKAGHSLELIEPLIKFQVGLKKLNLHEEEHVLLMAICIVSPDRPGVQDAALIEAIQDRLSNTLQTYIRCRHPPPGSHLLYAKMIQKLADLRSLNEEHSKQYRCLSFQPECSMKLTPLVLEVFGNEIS
Method in brief: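 In VDR-bla cells, compound-induced beta-lactamase expression is quantified by FRET substrate fluorescence. Treatment lasts 16 h at 37C; substrate develops 2 h at room temperature.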

[18] = molecular target: Vitamin D3 receptor (Homo sapiens) (UniProt P11473); test: qHTS assay to identify small molecule antagonists of the vitamin D receptor (VDR) signaling pathway (AID 743223; active = well fitted inhibition curve with a large enough effect in the signal ratio in the repeat runs, not every such curve was filed as active; the % refers to the signal ratio)
Method in brief: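 Cells carrying a VDR-driven beta-lactamase reporter (VDR-bla) were co-treated with compound and 3 nM final 1alpha,25-dihydroxyvitamin D3 for 16 h at 37C; reporter activity was measured as FRET substrate fluorescence after 2 h at room temperature.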

[19] = molecular target: Peroxisome proliferator-activated receptor delta (Homo sapiens) (UniProt Q03181); test: qHTS assay to identify small molecule agonists of the peroxisome proliferator-activated receptor delta (PPARd) signaling pathway (AID 743212; calls by dose curve)
Method in brief: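 GeneBLAzer UAS-bla HEK293H cells carrying a PPARδ construct were exposed to compounds at 37 °C. Beta-lactamase activity was read by FRET fluorescence after 2 h at room temperature with LiveBLAzer B/G substrate.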

Structure (SMILES) | Potency [1] | Potency [2] | Potency [3] | Potency [4] | Potency [5] | Potency [6] | Potency [7] | Potency [8] | Potency [9] | outcome [10] | Potency [11] | Potency [12] | outcome [13] | Potency [14] | outcome [15] | Potency [16] | outcome [17] | Potency [18] | outcome [19]
Oc1ccc(Sc2ccc(O)cc2)cc1 | inactive | inactive | inactive | inactive | 16.2 µM (active) | inactive | 22.8 µM (active) | inactive | inactive | inactive | inactive | inactive | inactive | inactive | inactive | inactive | inactive | – | –
CC(C)(C)c1cc(CO)cc(C(C)(C)C)c1O | inactive | inactive | inactive | inactive | inactive | inactive | 31.2 µM (active) | inactive | inactive | inactive | inactive | inactive | – | inactive | inactive | – | inactive | inactive | –
CC(=O)O[C@H]1C[C@@H]2CC[C@@H]3[C@H](CC[C@@]4(C)[C@H]3C[C@H]([N+]3(C)CCCCC3)[C@@H]4OC(C)=O)[C@@]2(C)C[C@@H]1N1CCCCC1 | inactive | inactive | inactive | inactive | inactive | inactive | inactive | inactive | – | inactive | inactive | inactive | inactive | inactive | inactive | inactive | – | – | inactive
CCOC(=S)SSC(=S)OCC | inactive | inactive | inactive | inactive | inactive | inactive | inactive | inactive | inactive | inactive | inactive | inactive | inactive | – | – | inactive | inactive | inactive | inactive
CC(=O)c1c(C)c([N+](=O)[O-])c(C(C)(C)C)c([N+](=O)[O-])c1C | inactive | inactive | inactive | inactive | inactive | inactive | inactive | inactive | inactive | inactive | inactive | inactive | inactive | – | inactive | inactive | inactive | – | –
CCCCOC(O)CC (centres undefined) | inactive | inactive | inactive | inactive | inactive | inactive | inactive | inactive | inactive | inactive | inactive | inactive | inactive | – | inactive | inactive | inactive | inactive | –
N#CCc1cccc(C(F)(F)F)c1 | inactive | inactive | inactive | inactive | inactive | inactive | inactive | inactive | inactive | inactive | inactive | inactive | inactive | inactive | inactive | inactive | – | – | –
O=C(O)/C=C/c1cnc[nH]1 | inactive | inactive | inactive | inactive | inactive | inactive | inactive | inactive | inactive | inactive | inactive | inactive | – | – | – | – | inactive | inactive | –
